Reference: PubChem BioAssay AID1851 (National Center for Advancing Translational Sciences (NCATS), 2009)
Hit rate of the full screen: of about 16,000 compounds, about 2,600 (16%) were called active. About 20% were inconclusive and are not listed. The list is a sample of the results. Unmarked numbers belong to inactive results. Calls come from the whole dose curve; as a rule, active = well fitted curve in the direction sought with a large enough effect; inconclusive = small, poorly fitted or top-dose-only effect, or effect the other way; inactive = no such curve, though single readings can be large or run the other way.

What follows are compounds tested against Cytochrome P450 2D6 (Homo sapiens) (UniProt P10635) (assay: Cytochrome panel assay with activity outcomes). Settings: recombinant CYP, pro-luciferin dealkylation, luminescence, p450-cyp2d6; series mostly up to 57.1 µM; activity, negative = inhibition: at the top concentration.
Cytochrome P450 2D6 (Homo sapiens), sequence (P10635 whole entry, looked up): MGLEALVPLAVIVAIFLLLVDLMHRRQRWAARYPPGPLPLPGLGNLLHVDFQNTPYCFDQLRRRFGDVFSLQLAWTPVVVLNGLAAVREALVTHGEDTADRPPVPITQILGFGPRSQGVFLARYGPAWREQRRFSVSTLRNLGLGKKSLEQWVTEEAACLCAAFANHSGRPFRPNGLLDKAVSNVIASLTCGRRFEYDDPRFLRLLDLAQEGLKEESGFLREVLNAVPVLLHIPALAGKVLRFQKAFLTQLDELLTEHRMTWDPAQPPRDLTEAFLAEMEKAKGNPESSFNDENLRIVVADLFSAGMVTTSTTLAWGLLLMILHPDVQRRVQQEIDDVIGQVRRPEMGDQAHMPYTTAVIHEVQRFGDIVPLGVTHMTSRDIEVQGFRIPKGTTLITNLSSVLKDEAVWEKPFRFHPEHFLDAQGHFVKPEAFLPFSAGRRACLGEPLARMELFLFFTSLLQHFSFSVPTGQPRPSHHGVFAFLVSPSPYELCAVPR
% is set by controls: 0 for no effect and ±100 for the full control effect.

| SMILES | activity, negative = inhibition | AC50 |
| --- | --- | --- |
| CCOc1ccc(N/N=C(/C#N)C(N)=O)cc1 | -4.83% |  |
| Cc1cc(C)c(-c2cc([C@H](C)O/N=C\[C@@H](C)[C@H](OCc3ccccc3)C(C)C)on2)c(C)c1 | -7.16% [at 11.4 µM] |  |
| COc1ccc(OC)c(Nc2nc(-c3cccc([N+](=O)[O-])c3)nc3ccccc23)c1 | 5.17% |  |
| COc1ccccc1CN1CCC2(CCNCC2)CC1 |  | 0.0316 µM (active) |
| O=C(CSc1nnnn1C1CCCC1)Nc1ccc(F)cc1 |  | 14.1 µM (active) |
| O=C1c2ccccc2C(=O)N1C[C@]1(C(=O)O)NCCS1(=O)=O | 7.33% [at 11.4 µM] |  |
| O=C(CSc1ccc(Cl)cc1)Nc1cccc(-c2nc3ncccc3o2)c1 |  | 8.91 µM (active) |
| CCn1c(SCC(=O)OC)nnc1C1CCCCC1 | -1.44% |  |
| CC(C)N=C(Nc1ccc(Cl)cc1)c1cccnc1 | -0.649% |  |
| C[C@@H]1NC(=O)C/C=C\[C@@H](C)[C@@H]2C=C[C@H](O)[C@@H](COC(=O)[C@H](C)NC(=O)C/C=C\[C@@H](C)[C@@H]3C=C[C@H](O)[C@@H](COC1=O)O3)O2 | 9.45% [at 11.4 µM] |  |
| O=C(NNC(=S)NC(=O)c1cccnc1)c1ccccc1 | -3.01% |  |
| Cc1ccc(NC(=O)CN2C(=O)S/C(=C\c3cccn3C)C2=O)cc1 | 22% |  |
| O=C(O)c1nnsc1COCc1ccccc1 | 7.15% [at 11.4 µM] |  |
| N#Cc1cc(-c2ccc(Cl)cc2)cnc1Sc1ccc(F)cc1 | 12.5% |  |
| O=C(NCc1ccccc1)C(c1ccncc1)N(C(=O)c1csnn1)C1CC1 (stereo not drawn) | -26.9% |  |
| O=C(NCC1CCCO1)C1CCC(=O)N1CCc1ccccc1 (stereo not drawn) | -12.3% |  |
| CC1(C)CCCN(C(=O)N2c3ccccc3Sc3ccccc32)C1 | 3.85% |  |
| CC(Oc1ccc(-c2ccccc2)c(F)c1)c1ccn(S(=O)(=O)c2ccc(Cl)cc2)n1 (stereo not drawn) | -8.63% |  |
| Cc1cccc(Nc2cc(Cl)nc(SCC(=O)O)n2)c1C |  | 3.16 µM (active) |
| O=C1Oc2ccccc2C2(O)C3CCCCCC3C12 (stereo not drawn) | -17.5% |  |
| O=c1nc2ccccc2c2n1C[C@H](CN1CCN(c3ccccc3)CC1)N2 | -11.1% |  |
| COC(=O)N1CCC2(CC1)CCN(c1cccc(-c3ccccc3)c1)CC2 | -12.4% |  |
| CCn1c(COc2ccccc2)nnc1SCC(=O)c1cccc([N+](=O)[O-])c1 | -17.8% |  |
| CCOc1ncnc2c1oc1nc(CC(C)C)c3c(c12)CC(C)(C)OC3 | -20.9% |  |
| Cc1cc(C)n(-c2cc(N3CCN(S(=O)(=O)c4ccc(C)c(C)c4)CC3)ccc2[N+](=O)[O-])n1 |  | 0.501 µM (active) |
| Nc1ccc(Oc2ccc3nc(-c4ccccc4)c(-c4ccc([N+](=O)[O-])cc4)nc3c2)cc1 | 10.3% |  |
| Cc1nnc(-c2cnn(-c3ccccc3)c2N)n1Cc1ccc(F)cc1 | 9.82% |  |
| CCCN(CCC)CCCNC(=O)c1cc2cc3ccc(OC)cc3nc2o1 | -16.6% |  |
